Data on 40 compounds can be found in PubChem BioAssay (Tox21).

Structures are written as SMILES. Where “and” joins values, the source holds several entries; their conditions need not be identical. Identical values can stand only once. Inconclusive results are not listed. Where a call stands in place of a potency, no number is given. More than one record can exist for a structure, and the calls need not agree. Calls of active or inactive are those of the source. The call rests on the fitted dose curve; in most records, active means well fitted cell-killing curve with a large enough effect in the repeat runs; inconclusive means weak or mixed curves, or effect the other way; inactive means flat fitted curve, though single readings scatter. Peptide text beside a SMILES is read from it.
Potency means the concentration at half of the fitted maximal effect.

A short description of the assay: Nuclear factor erythroid 2-related factor 2/antioxidant responsive element (Nrf2/ARE) small molecule agonists: qHTS cell viability counter screen in human keratinocytes (AID 1919968). Further: nearly all actives have a fitted effect of over 55% in size. Particulars: KeratinoSens HaCaT ARE cells viability, CellTiter-Fluor, 24 h; series mostly up to 92.4 µM. From the text: U.S. Tox21 Program National Center for Advancing Translational Sciences [NCATS] Division of Preclinical Innovation [DPI] U.S. Environmental Protection Agency [EPA] National Institutes of Environmental Health Sciences [NIEHS] National Toxicology Program [NTP] U.S. Food and Drug Administration [FDA] Tox21 Assay Overview: Oxidative stress has been implicated in the pathogenesis of a variety of diseases ranging from cancer to neurodegeneration. The antioxidant response element (ARE) signaling pathway plays an important role in the amelioration of oxidative stress. The KeratinoSens (Givaudan, Switzerland) is an in vitro test method which quantifies luciferase induction as a measure of activation of Keap1-Nrf2-antioxidationt/electrophile response element (ARE) dependant pathway in HaCaT human keratinocytes stably transfected with a selectable plasmid. The KeratinoSens assay is a cell-based assay with a reporter cell line to detect potential skin sensitizers by their ability to induce the Nrf2/ARE-response. The activation of the report gene under culture conditions can be detected by ONE-Glo Luciferase Assay System (Promega, Madison, WI). This cell line has been used to screen the Tox21 10K compound library to identify agonists that induce oxidative stress. The cytotoxicity of the Tox21 compound library against the KS-ARE cell line was tested in parallel by measuring the cell viability using CellTiter- Fluor assay system (Promega, Madison, WI) in the same wells.
Tox21 Assay Protocol Summary: HaCaT derived cell line KeratinoSens were dispensed at 1,500 cells/5uL/well in 1536-well white wall/solid bottom plates using a Multidrop Combi (ThermoFisher Scientific, Waltham, MA) dispenser. After the assay plates were incubated at 37 C/5% CO2 for 5 h, 23 nL of compounds dissolved in DMSO, positive controls or DMSO only was transferred to the assay plate by a pintool workstation (Kalypsys, San Diego, CA). The plates were incubated at 37 C/5% CO2 for 23 h, followed by addition of 1uL/well of CellTiter-Fluor reagent into the assay plates using a Flying Reagent Dispenser (Aurora Discovery, San Diego, CA) for cell viability readout that measures cytotoxicity. After 1 h incubation at 37 C/5% CO2 the fluorescence intensity was measured using a ViewLux (PerkinElmer, Shelton, CT) plate reader.
As to `COCC(C)N` (stereo not given), the Potency result is “inactive”. Next, `CC(=O)Oc1ccccc1C(=O)O`: “inactive”; `Nc1cccc(C(F)(F)F)c1`: “inactive”. Next, `C[C@]12C=CC(=O)C=C1CC[C@@H]1[C@@H]2[C@@H](O)C[C@@]2(C)[C@H]1CC[C@]2(O)C(=O)CO`: “inactive”; `CC(=O)OC[C@H]1O[C@@](COC(C)=O)(O[C@H]2O[C@H](COC(C)=O)[C@@H](OC(C)=O)[C@H](OC(C)=O)[C@H]2OC(C)=O)[C@@H](OC(C)=O)[C@@H]1OC(C)=O`: “inactive”. Next, `O=C(O)CC(O)C(=O)O` (stereo not given): “inactive”; `CC(C)c1ccc(C(C)C)cc1`: “inactive”.

Regarding `C[C@@H](O)[C@H]1C(=O)N2C(C(=O)O)=C(S[C@@H]3CN[C@H](C(=O)N(C)C)C3)[C@H](C)[C@H]12`, the Potency entry is “inactive”.

With `CC(=O)c1ccccc1`, the Potency result was “inactive”. Next, `C=Cc1ccc(C)cc1`: “inactive”. Next, `OCCOCCOCCO`: “inactive”; `CCCCCCCCCCCCCCCO`: “inactive”; `CNNCc1ccc(C(=O)NC(C)C)cc1`: “inactive”. Next, `CCC(C)(C)C(=O)O[C@H]1C[C@@H](C)C=C2C=C[C@H](C)[C@H](CC[C@@H]3C[C@@H](O)CC(=O)O3)[C@H]21`: “inactive”; `C=C[Si](OCCOC)(OCCOC)OCCOC`: “inactive”. As for `CCCCCCCCCCCCO`, the Potency entry is “inactive”. Next, `COC(=O)[C@H](Cc1ccccc1)NC(=O)[C@@H](N)CC(=O)O` (H-Asp-Phe-OMe): “inactive”; `CC(=O)OCCOC(C)=O`: “inactive”; `CCC1(c2ccccc2)C(=O)NCNC1=O`: “inactive”. `COc1ccccc1O`: the Potency result was “inactive”. Next, `OC1C(O)C(O)C(O)C(O)C1O` (stereo not given): “inactive”.

For the compound `CCCCC(CC)COC(=O)c1ccc(C(=O)OCC(CC)CCCC)cc1` (stereo not given), the Potency entry is “inactive”. With `CC/C(C)=N/O`, the Potency result was “inactive”. On to `OCCCc1ccccc1`, for which the Potency result is “inactive”. For the compound `CC(=O)Oc1ccc(C(c2ccc(OC(C)=O)cc2)c2ccccn2)cc1`, the Potency result was “inactive”. As for `ClC/C=C/CCl`, the entry is “inactive”; as for `CC(C)=CCO`, “inactive”; as for `Cc1ccccc1C(OCCN(C)C)c1ccccc1` (stereo not given), “inactive”. As for `CCN(CC)C(=O)c1cccc(C)c1`, the entry is “inactive”; as for `C=C(C)OC(C)=O`, “inactive”. As for `CCCCCCC=O`, the entry is “inactive”. `COC(=O)c1ccc(C)cc1`: the Potency entry was “inactive”. As for `O=C(c1cc(O)c(O)c(O)c1)c1ccc(O)c(O)c1O`, the Potency entry is “inactive”. For `CC1=C(/C=C/C(C)=C/C=C/C(C)=C/CO)C(C)(C)CCC1`, the Potency entry was “inactive”.

For `F[B-](F)(F)F`, the Potency result is “inactive and 31.1 µM (active)”. Next, `CN(C)C=O`: “inactive”; `C/C=C/c1ccc(O)c(OC)c1`: “inactive”; `CC1(C)[C@@H](O[C@H]2O[C@H](C(=O)O)[C@@H](O)[C@H](O)[C@H]2O[C@@H]2O[C@H](C(=O)O)[C@@H](O)[C@H](O)[C@H]2O)CC[C@]2(C)[C@H]3C(=O)C=C4[C@@H]5C[C@@](C)(C(=O)O)CC[C@]5(C)CC[C@@]4(C)[C@]3(C)CC[C@@H]12`: “inactive”.

As for `CC(O)CC(C)(C)O` (stereo not given), the Potency result is “inactive”. On to `CC(C)(C)[C@@H](O)[C@@H](Cc1ccc(Cl)cc1)n1cncn1`, for which the Potency entry was “inactive”.
